# Several values for one entry are separate records, joined by “and”; a condition that tells them apart may be missing. Equal entries are not always repeated. Some compounds were tested as several samples or in several runs, with calls that do not always agree. Activity calls are given as the source filed them. Rule for the calls: active = hit-call score of the fitted dose curve at least 0.9, where 1 is the maximum; inactive = score below 0.9.
# Read-out: CD38, CD38 (gene 952)
# Experiment: BSK_SAg_CD38: BioMAP Diversity Plus: SAg Assay for CD38 Biomarker Activity (AID 2283087)
# Conditions: primary human HUVEC with PBMC; actives raise or lower the signal
# Summary of the method: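 Measures CD38 on a human endothelial/PBMC co-culture driven by SEB and TSST-1, 24 h after compound exposure, using ELISA with fluorescence detection; DMSO defines baseline for bidirectional curve fitting.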
SMILES,AC50,outcome
CC/C(=C(\c1ccccc1)c1ccc(OCCN(C)C)cc1)c1ccccc1,8.87 µM (active) and 7.95 µM (active),–
CC(=O)CCC=C(C)CCC=C(C)C,–,inactive
CC(C)Cc1ccc(C(C)C(=O)O)cc1 (stereo unspecified),–,inactive
CC(C)(CO)CO,–,inactive
OCC(F)(OC(F)(F)C(F)(OC(F)(F)C(F)(F)C(F)(F)F)C(F)(F)F)C(F)(F)F (stereo unspecified),–,inactive
C=C(C)C(=O)OCCC(F)(F)C(F)(F)C(F)(F)C(F)(F)C(F)(F)C(F)(F)C(F)(F)C(F)(F)F,–,inactive
CC(C)CCCC(C)(C)O,–,inactive
C#C[C@]1(O)CC[C@H]2[C@@H]3CCc4cc(O)ccc4[C@H]3CC[C@@]21C,–,inactive
c1ccc(OCCOc2ccccc2)cc1,1.49 µM (active),inactive
CCCO[Si](OCCC)(OCCC)OCCC,–,inactive
CCCCCCCC1CCCC1=O (stereo unspecified),–,inactive
c1ccc2c(c1)-c1ccc3ccc4cccc5cc-2c1c3c45,6.08 µM (active),–
NC(=O)c1c(Cl)cccc1Cl,–,inactive
CC1=CC(C)C(C=O)C(C)C1 (stereo unspecified) (tested in a mixture with another compound),–,inactive
CC=CC(=O)C1=C(C)C=CCC1(C)C,–,inactive
O=C(O)C(F)(F)OC(F)(F)C(F)(F)OC(F)(F)C(F)(F)C(F)(F)C(F)(F)F,41.9 µM (active),inactive
C=CC(=O)OCC(CO)(COC(=O)C=C)COC(=O)C=C,0.34 µM (active),–
c1ccc(Sc2ccccc2)cc1,–,inactive
CC(=O)c1ccc(C)cc1,–,inactive
CCCCCCCCCC(=O)OCC,–,inactive
CC1(C)[C@H](C=C(Cl)Cl)[C@H]1C(=O)OCc1cccc(Oc2ccccc2)c1,–,inactive
O=C(O)C(F)(F)C(F)(F)C(F)(F)C(F)(F)C(F)(F)C(F)(F)C(F)(F)C(F)F,–,inactive
OCCN1CCOCC1,–,inactive
COC(=O)c1ccc(C(=O)OC)cc1,–,inactive

# Read-out: CD40, CD40 (gene 958)
# Experiment: BSK_SAg_CD40: BioMAP Diversity Plus: SAg Assay for CD40 Biomarker Activity (AID 2283088)
# Conditions: primary human HUVEC with PBMC; actives raise or lower the signal
# Summary of the method: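 HUVEC plus PBMC co-culture, superantigen-activated, with CD40 read by ELISA 24 h after dosing. Curves fitted in both directions against DMSO. Overt cytotoxicity checked by parallel SRB total-protein staining.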
SMILES,AC50,outcome
CC/C(=C(\c1ccccc1)c1ccc(OCCN(C)C)cc1)c1ccccc1,9.12 µM (active) and 6.03 µM (active),–
CC(=O)CCC=C(C)CCC=C(C)C,–,inactive
CC(C)Cc1ccc(C(C)C(=O)O)cc1 (stereo unspecified),–,inactive
CC(C)(CO)CO,–,inactive
OCC(F)(OC(F)(F)C(F)(OC(F)(F)C(F)(F)C(F)(F)F)C(F)(F)F)C(F)(F)F (stereo unspecified),2.38 µM (active) and 2.34 µM (active),–
C=C(C)C(=O)OCCC(F)(F)C(F)(F)C(F)(F)C(F)(F)C(F)(F)C(F)(F)C(F)(F)C(F)(F)F,–,inactive
CC(C)CCCC(C)(C)O,–,inactive
C#C[C@]1(O)CC[C@H]2[C@@H]3CCc4cc(O)ccc4[C@H]3CC[C@@]21C,–,inactive
c1ccc(OCCOc2ccccc2)cc1,–,inactive
CCCO[Si](OCCC)(OCCC)OCCC,–,inactive
CCCCCCCC1CCCC1=O (stereo unspecified),–,inactive
c1ccc2c(c1)-c1ccc3ccc4cccc5cc-2c1c3c45,1.98 µM (active),–
NC(=O)c1c(Cl)cccc1Cl,–,inactive
CC1=CC(C)C(C=O)C(C)C1 (stereo unspecified) (tested in a mixture with another compound),–,inactive
CC=CC(=O)C1=C(C)C=CCC1(C)C,–,inactive
O=C(O)C(F)(F)OC(F)(F)C(F)(F)OC(F)(F)C(F)(F)C(F)(F)C(F)(F)F,44 µM (active),inactive
C=CC(=O)OCC(CO)(COC(=O)C=C)COC(=O)C=C,0.696 µM (active),–
c1ccc(Sc2ccccc2)cc1,32.3 µM (active),–
CC(=O)c1ccc(C)cc1,–,inactive
CCCCCCCCCC(=O)OCC,–,inactive
CC1(C)[C@H](C=C(Cl)Cl)[C@H]1C(=O)OCc1cccc(Oc2ccccc2)c1,–,inactive
O=C(O)C(F)(F)C(F)(F)C(F)(F)C(F)(F)C(F)(F)C(F)(F)C(F)(F)C(F)F,–,inactive
OCCN1CCOCC1,–,inactive
COC(=O)c1ccc(C(=O)OC)cc1,–,inactive

# Read-out: CD69, CD69 (gene 969)
# Experiment: BSK_SAg_CD69: BioMAP Diversity Plus: SAg Assay for CD69 Biomarker Activity (AID 2283089);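 for AC50: cell surface CD69 protein quantified by ELISA with fluorescence detection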
# Conditions: primary human HUVEC with PBMC; actives raise or lower the signal
# Summary of the method: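 Values derive from bidirectional fitting relative to DMSO vehicle. Cells: umbilical vein endothelium plus peripheral blood mononuclear cells, treated 24 h before fluorescent ELISA for CD69.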
SMILES,AC50,outcome
CC/C(=C(\c1ccccc1)c1ccc(OCCN(C)C)cc1)c1ccccc1,8.89 µM (active) and 8.09 µM (active),–
CC(=O)CCC=C(C)CCC=C(C)C,–,inactive
CC(C)Cc1ccc(C(C)C(=O)O)cc1 (stereo unspecified),–,inactive
CC(C)(CO)CO,–,inactive
OCC(F)(OC(F)(F)C(F)(OC(F)(F)C(F)(F)C(F)(F)F)C(F)(F)F)C(F)(F)F (stereo unspecified),3.33 µM (active) and 713 nM (active),–
C=C(C)C(=O)OCCC(F)(F)C(F)(F)C(F)(F)C(F)(F)C(F)(F)C(F)(F)C(F)(F)C(F)(F)F,–,inactive
CC(C)CCCC(C)(C)O,–,inactive
C#C[C@]1(O)CC[C@H]2[C@@H]3CCc4cc(O)ccc4[C@H]3CC[C@@]21C,–,inactive
c1ccc(OCCOc2ccccc2)cc1,–,inactive
CCCO[Si](OCCC)(OCCC)OCCC,–,inactive
CCCCCCCC1CCCC1=O (stereo unspecified),–,inactive
c1ccc2c(c1)-c1ccc3ccc4cccc5cc-2c1c3c45,1.98 µM (active),–
NC(=O)c1c(Cl)cccc1Cl,–,inactive
CC1=CC(C)C(C=O)C(C)C1 (stereo unspecified) (tested in a mixture with another compound),–,inactive
CC=CC(=O)C1=C(C)C=CCC1(C)C,–,inactive
O=C(O)C(F)(F)OC(F)(F)C(F)(F)OC(F)(F)C(F)(F)C(F)(F)C(F)(F)F,34.2 µM (active),inactive
C=CC(=O)OCC(CO)(COC(=O)C=C)COC(=O)C=C,0.384 µM (active),–
c1ccc(Sc2ccccc2)cc1,29.7 µM (active),–
CC(=O)c1ccc(C)cc1,–,inactive
CCCCCCCCCC(=O)OCC,–,inactive
CC1(C)[C@H](C=C(Cl)Cl)[C@H]1C(=O)OCc1cccc(Oc2ccccc2)c1,–,inactive
O=C(O)C(F)(F)C(F)(F)C(F)(F)C(F)(F)C(F)(F)C(F)(F)C(F)(F)C(F)F,–,inactive
OCCN1CCOCC1,–,inactive
COC(=O)c1ccc(C(=O)OC)cc1,–,inactive

# Source: PubChem BioAssay (EPA / NIEHS)
